Screens deposited in PubChem BioAssay by National Center for Advancing Translational Sciences (NCATS).
Sampled rows, rich in hits. Any-hit rate of the full collection: about 6.9%.
MCF10A rerep = inducers of DNA re-replication in MCF 10A breast cells; MCF 10A DNA re-replication, Hoechst nuclear intensity, 48 h; Potency, µM (series often up to 46.1 µM), hits mostly activators; hit rate 2.9% among 350,000; AID 624296; further: nearly all actives have a fitted effect of over 50% in size
SW480 rereplic = induces DNA re-replication in SW480 colon adenocarcinoma cells. SW480 DNA re-replication, Hoechst DNA content imaging, 48 h. Potency, µM (series often up to 46.1 µM), actives largely listed as activators. hit rate 1.8% among 340,000. AID 624297; further: nearly all actives have a fitted effect of over 55% in size
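Image-based read-out: total Hoechst fluorescence of nuclei (405 nm excitation, 500-530 nm emission), with hits raising the fraction of high-intensity nuclei. SW480 colon cells incubated 48 hr with compounds at 37 C.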
IL1B secr inh = inhibitors of inflammasome signaling (IL-1 beta secretion) | THP-1 LPS/ATP IL-1B secretion, AlphaLISA, 16 h; active compounds read low | activity change, % at 57.5 µM | hit rate 4.7% among 360,000 | AID 743279; in the data active means activity change below about -50%; inconclusive means mostly about -30% to -49%
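THP-1 cells pretreated 1 hr with compounds (up to 57.5 uM final), then stimulated with LPS (250 ng/mL final) plus ATP (1.25 mM final); secreted IL-1B measured by AlphaLISA after 16 hr, decreased signal indicating inhibition.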
Vif-A3F inh = Vif-A3F binding inhibition; HeLa A3F-eYFP + Vif (tagged APOBEC3F with the HIV-1 protein that degrades it), YFP fluorescence increase; Potency, µM (series often up to 46.1 µM); hit rate 0.2% among 390,000; AID 602313; further: nearly all actives have a fitted effect of over 65% in size
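HeLa cells stably expressing A3F-eYFP plus Vif, plated and incubated overnight at 37 deg C, then exposed to compounds overnight at 37 deg C. Blocked degradation read as raised yellow fluorescence (Ex 488/Em 500-530).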
Vif-A3G inh = blocks the Vif interaction with human APOBEC3G | Q9HC16 | HeLa A3G-eYFP + Vif (tagged APOBEC3G with the HIV-1 protein that degrades it), YFP fluorescence, overnight | Potency, µM (doses to about 46.1 µM), actives largely listed as inhibitors | hit rate 0.076% among 410,000; further: nearly all actives have a fitted effect of over 60% in size
Target sequence (Q9HC16 whole entry, looked up): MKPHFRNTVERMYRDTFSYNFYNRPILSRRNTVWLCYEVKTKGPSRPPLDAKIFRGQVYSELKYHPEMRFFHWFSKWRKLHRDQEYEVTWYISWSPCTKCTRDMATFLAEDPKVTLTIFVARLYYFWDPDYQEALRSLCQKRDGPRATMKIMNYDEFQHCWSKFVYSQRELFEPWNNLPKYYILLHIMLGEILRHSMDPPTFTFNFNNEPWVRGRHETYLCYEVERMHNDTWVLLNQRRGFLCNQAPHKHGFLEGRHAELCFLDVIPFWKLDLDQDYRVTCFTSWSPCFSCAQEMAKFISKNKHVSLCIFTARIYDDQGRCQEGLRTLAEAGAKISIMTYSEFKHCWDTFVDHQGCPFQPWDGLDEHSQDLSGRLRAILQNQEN
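HeLa cells stably expressing Vif and C-terminally eYFP-tagged A3G, seeded overnight at 37 deg C, then exposed to compound by pintool overnight at 37 deg C. Rise in yellow fluorescence (Ex 488/Em 500-530, Acumen) marks blocked Vif-driven A3G degradation.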
Giardia kill = kills Giardia lamblia. Giardia lamblia trophozoite viability. activity change, % at 7.66 µM, hits read low. hit rate 0.15% among 340,000; in the data active means activity change below about -80%; inconclusive means between about -30% and that limit;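 further: parasites exposed to compound for two days anaerobically before the ATP read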
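ATP-content bioluminescence gauges trophozoite survival. Cells (100/well) receive compound and incubate anaerobically for 48 hrs at 37 deg C; detection reagent follows for 15-30 min at room temperature.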
Numbers stand for hits; i = inactive; ? = inconclusive; nt = no result given; ! = not active in a repeat. Unless noted, the call rests on the fitted dose curve; in most records, active means well fitted curve in the direction sought with a large enough effect; inconclusive means small, poorly fitted or top-dose-only effect, or another doubt; inactive means no such curve, though single readings can be large; an effect the other way counts as inactive or inconclusive.

SMILES	MCF10A rerep	SW480 rereplic	IL1B secr inh	Vif-A3F inh	Vif-A3G inh	Giardia kill
O=C(CSc1cccc[n+]1[O-])CSc1cccc[n+]1[O-]	i	6.51µM	i	i	i	i
O=C(N/N=C/c1ccc([N+](=O)[O-])o1)C1CC1	i	?	i	i	i	-85
COC(=O)c1ccc(C2N=C(c3cccs3)CC(c3ccccc3O)N2)cc1 (configuration not stated)	18.4µM	?	-91.4	i	i	i
Cc1[nH]n(-c2ccccc2)c(=O)c1C(=O)c1ccc(Cl)cc1	i	i	i	i	i	i
CSc1ccc(Cn2c(C)c(C(=O)NCc3ccccc3C(F)(F)F)sc2=O)cc1	nt	nt	nt	nt	i	nt
NC(Cc1cnc[nH]1)c1csc(Nc2ccc(C(F)(F)F)cn2)n1 (configuration not stated)	nt	nt	i	nt	i	nt
O=c1[nH]c2ccccc2n2c(C(F)(F)F)nnc12	i	i	i	10µM	i	i
O=C(c1cccc(-c2cncc3nccn23)c1)N1CCOCC1	nt	nt	i	nt	i	nt
Nc1cc2c(cc1Br)-c1ccccc1C2=NO	?	i	-105	i	i	i
CCOC(=O)C(=Cc1cc(=O)c(OC)co1)C(=O)OCC	1.6µM	?	-97	i	?	i
COc1ccc2ccccc2c1/C=N/NC(=O)c1cccc(Br)c1	?	i	i	i	i	i
CCOc1ccc(/C=C/c2nc(C#N)c(NC(C)CC)o2)cc1 (configuration not stated)	nt	nt	nt	i	i	nt
COc1ccc(C#Cc2c[nH]c(=O)c3cncnc23)cc1OC	nt	nt	nt	nt	nt	i
Nc1c(C(=O)Nc2ccccc2F)sc2nc(-c3cccnc3)ccc12	i	?	i	i	i	i
Cc1ccc(-c2noc(CCC(=O)N3CCN(c4cc(C)ccc4C)CC3)n2)cc1	21µM	i	i	i	i	i
COc1ccc(C(=O)/C=C/C(=O)N(Cc2ccc(F)cc2)C(C(=O)NC2CCCCC2)c2ccncc2)c(O)c1 (configuration not stated)	i	?	-64	i	i	i
Cc1[nH]c2ccccc2c1C1=NNC(=Nc2ccc(F)cc2)SC1	21µM	?	-66	i	i	i
COc1ccc(NC(=O)C(C)n2nc(-c3cc(C)ccc3C)c3c(c2=O)CCCC3)cc1 (configuration not stated)	nt	nt	nt	i	i	nt
Cc1ccc(NC(=O)Cn2c(/C=C/c3ccccc3)nc3ccccc32)cc1C	16µM	?	i	i	i	i
CCC1CCCCN1S(=O)(=O)c1ccc(NC(=O)c2cc(=O)c3c(C)cc(C)cc3o2)cc1 (configuration not stated)	nt	nt	nt	i	i	nt
CC(C)OCCCNC(=S)N1CCC(C(=O)c2ccc(F)cc2)CC1	nt	nt	i	i	i	nt
COc1ccc(-c2ccc3oc(-c4ccsc4)cc(=O)c3c2)cc1F	i	i	i	i	i	i
NC(=O)c1sc2nc(-c3ccco3)ccc2c1N	i	i	-67.8	?	?	i
Cc1ccc(C#N)c(SCC(=O)Nc2nccs2)n1	?	16.4µM	i	i	i	i
Cc1nc([N+](=O)[O-])cn1CC(=O)c1ccc2c(c1)OCCCO2	nt	nt	nt	nt	i	nt
SMILES	MCF10A rerep	SW480 rereplic	IL1B secr inh	Vif-A3F inh	Vif-A3G inh	Giardia kill
COc1ccc(S(=O)(=O)N2CCCc3ccccc32)cc1OC	i	?	i	i	i	i
COc1ccc(-c2c[n+]3c4n2CCCCC4=C(c2ccc(Br)cc2)C3)cc1	?	i	-98	i	i	i
O=[N+]([O-])c1ccc(/C=C2\C=C(C(O)c3ccc([N+](=O)[O-])cc3)c3ccccc32)cc1 (configuration not stated)	nt	nt	nt	nt	i	nt
O=C(CCCN=C1NS(=O)(=O)c2ccccc21)OCC(=O)c1ccccc1Cl	3.66µM	i	i	i	i	i
CCOc1ccccc1NC(=O)c1nc(S(=O)(=O)Cc2cccc(C)c2)ncc1Cl	?	3.26µM	i	i	i	i
COC(=O)c1c(SC)nc2ccccc2c1OCc1ccc(C)cc1C	nt	nt	nt	i	i	nt
CCn1cnc2c([N+](=O)[O-])c(NS(=O)(=O)c3ccc(C)cc3)ccc21	i	i	i	i	i	-88.3
C=CC[n+]1cccc2cccc(O)c21	nt	nt	nt	nt	i	nt
CCOc1ccccc1Nc1nnc(-c2cc3cc(OC)ccc3oc2=O)s1	nt	nt	nt	7.08µM	i	nt
Cc1cc2c(cc(C(=O)NCCCN3CCOCC3)n2Cc2ccc(Cl)cc2)o1	23µM	18µM	i	i	i	i
CC(C)c1nn2c(=O)cc(COC(=O)c3ccccc3NC(=O)c3cccs3)nc2s1	nt	nt	nt	i	i	nt
COc1ccc(-c2cc3ccc(O)c(CN4CCOCC4)c3oc2=O)cc1OC	nt	nt	nt	i	i	nt
CCOc1ccc(CNC(=O)C2CCN(c3nnc(C)c4c(C)n(-c5ccc(C)cc5)nc34)CC2)cc1	?	?	-99	i	?	i
Cc1ccc(-c2cc(C(=O)N/N=C/C(Br)=C/c3ccccc3)n[nH]2)o1	13µM	15µM	?	i	?	i
O=C(NNS(=O)(=O)c1ccc(F)cc1)c1ccccc1F	i	18µM	i	i	i	i
Cc1cc(C)cc(S(=O)(=O)N2CCN(c3nc(-c4cccs4)nc4ccccc34)CC2)c1	nt	nt	nt	nt	nt	i
CCCCCc1c(-c2cccc(OC)c2)ncn1CCc1ccccc1OC	nt	nt	-85.5	nt	nt	nt
Cc1ccc(CN2CCSc3ccc(C(=O)NC4CCN(Cc5ccccc5)CC4)cc32)cc1	i	i	-82	i	i	i
CCCCN(CC)S(=O)(=O)c1ccc(C(=O)Nc2nnc(CSC)o2)cc1	?	?	i	i	i	i
CCCCCCCCCn1c2c(c(=N)c3c1CCC3)CCC2	?	i	-97	i	i	i
CCOc1cc(/C=C2/C(=N)N3C=CSC3=NC2=O)ccc1OCCCOc1ccccc1C	3.3µM	?	i	i	i	i
CCCCOC(=O)c1ccc(Nc2nc3ccccc3c3nnc(C)n23)cc1	nt	nt	nt	i	i	nt
COc1ccc(-c2ccc(C#N)c(SCC(=O)Nc3sc4c(c3C#N)CCC4)n2)cc1OC	2.91µM	2.06µM	i	?	i	i
Cc1ccc(CCNC(=O)NCc2noc3ccc(C)cc23)cc1	nt	nt	nt	i	i	nt
COc1ccc(-c2noc(CSc3nnc(Cc4ccccc4)n3-c3ccccc3)n2)cc1OC	nt	nt	nt	i	i	nt
CCCc1nn2c(C)c(-c3ccccc3)nc2s1	nt	nt	nt	i	i	nt
